Measurements taken from PubChem BioAssay AID1159580 (chemical genetic matrix, 2015).
About 2,000 (36%) of roughly 5,500 compounds were called active. Roughly 18% stayed inconclusive and do not appear here. Cut-off read from the data, not from the text of the source: active = normalized growth mostly below about 0.91 (no sharp cut-off); inconclusive = no clear call, values can overlap the other calls; inactive = mostly above about 0.92. The list shows a part of the results.

Experiment: chemical genetic growth profiling, strain panel (AID 1159580);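 note: tested at 20 µM; growth read once vehicle control cultures reached saturation at 30 °C; 1 = growth at the plate median or of vehicle wells; lower values mean less growth of the strain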
Conditions: S. cerevisiae deletion strains, growth OD
[1] = locus YHR030C, strain SLT2, hits give low values
[2] = locus YGR078C, strain PAC10, hits give low values
[3] = locus YNL153C, strain GIM3, hits give low values
[4] = locus YPL055C, strain LGE1, hits give low values
[5] = locus YPL241C, strain CIN2, hits give low values

Measured: normalized growth

O=C[C@H](O)[C@@H](O)[C@H](O)CO
inactive: [1] 1.04 | locus YHR079C, strain IRE1, hits give low values 1.06 | locus YJL095W, strain BCK1, hits give low values 1.06 | locus YJR066W, strain TOR1, hits give low values 0.998 | locus YLR113W, strain HOG1, hits give low values 1.07 | locus YNL183C, strain NPR1, hits give low values 1.03 | locus YOR231W, strain MKK1, hits give low values 1.09 | locus YPL256C, strain CLN2, hits give low values 1.02

Clc1ccc2ocnc2c1
inactive: locus YAL013W, strain DEP1, hits give low values 1.01 | locus YBR229C, strain ROT2, hits give low values 1.01 | locus YDL101C, strain DUN1, hits give low values 1 | locus YDR150W, strain NUM1, hits give low values 0.95 | locus YEL061C, strain CIN8, hits give low values 1.01 | [2] 1 | locus YGR229C, strain SMI1, hits give low values 1.01 | [1] 1.05 | locus YHR087W, strain rtc3, hits give low values 0.996 | locus YJR043C, strain POL32, hits give low values 0.931 | locus YJR075W, strain HOC1, hits give low values 0.999 | locus YKL190W, strain CNB1, hits give low values 1.02 | locus YLR039C, strain RIC1, hits give low values 1.02 | locus YLR058C, strain SHM2 (second series), hits give low values 1 | locus YLR085C, strain ARP6, hits give low values 0.997 | locus YLR262C, strain YPT6, hits give low values 1.08 | locus YML094W, strain GIM5, hits give low values 0.999 | locus YMR219W, strain ESC1, hits give low values 1.01 | locus YMR263W, strain SAP30, hits give low values 1.01 | locus YNL128W, strain TEP1, hits give low values 1.02 | [3] 0.996 | locus YNL298W, strain CLA4 (second series), hits give low values 1.04 | locus YNL322C, strain KRE1, hits give low values 1.01 | locus YNR030W, strain Alg12, hits give low values 1 | locus YOL006C, strain TOP1, hits give low values 1.09 | [4] 0.906 | [5] 1.01 | locus YPR135W, strain CTF4, hits give low values 1.08

CC(C)NCC(O)COc1ccc(CCOCC2CC2)cc1 (stereo not drawn)
inactive: locus YAL040C, strain CLN3, hits give low values 1.05 | locus YCL061C, strain MRC1 (second series), hits give low values 1 | locus YER002W, strain NOP16, hits give low values 1.03 | [2] 0.994 | locus YMR307W, strain GAS1, hits give low values 0.998 | [3] 1.01 | locus YNL175C, strain NOP13, hits give low values 1.02 | locus YNL197C, strain WHI3, hits give low values 1.03 | locus YNL224C, strain SQS1, hits give low values 1.01 | locus YOR083W, strain WHI5 (second series), hits give low values 1.05 | [4] 0.998 | [5] 1
